# Reference: PubChem BioAssay (Tox21)
# A number with no mark means an inactive call. Records with an inconclusive call do not appear. Where a call stands in place of a potency, no number is given. Active and inactive are the calls of the source. Unless noted, the call rests on the fitted dose curve; in most records, active means well fitted curve in the direction sought with a large enough effect in the repeat runs; inconclusive means weak or mixed curves; inactive means no such curve, though single readings can be large; an effect the other way counts as inactive or inconclusive.
# Key:
# [1] = qHTS assay for identifying genotoxic compounds that show differential cytotoxicity against isogenic chicken DT40 cell lines with known DNA damage response pathways - Rad54/Ku70 mutant cell line (AID 743015); further: nearly all actives have a fitted effect of over 60% in size; further: potency means the concentration at half of the fitted maximal effect
# [2] = qHTS assay to identify small molecule phospholipidosis (PLD) inducers (AID 1259344; active means well fitted curve in the direction sought with a large enough effect; an effect the other way counts as inactive or inconclusive)
# Outline: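 Quantitative HTS in HepG2: compound plus LipidTOX Red dye for 24 h, paraformaldehyde fixation with Hoechst 33342, widefield high-content imaging; amiodarone as positive and DMSO as negative control.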
# [3] = Caspase-3/7 induction in HepG2 cells by small molecules, qHTS assay (AID 1346978); further: nearly all actives have a fitted effect of over 15% in size
# Outline: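 Wild-type HepG2 cells, 2,000/well, settled 5 hr at 37 C and 5% CO2, then compound-treated for 17 hr; caspase-3/7 activity read by luminescent Caspase-Glo 3/7 after 30 min at room temperature.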
# [4] = biological target: Acetylcholinesterase (Homo sapiens) (UniProt P22303); assay: Acetylcholinesterase (AChE) small molecule antagonists: enzyme-based qHTS assay with human liver microsomes (AID 1347399; calls by dose curve; further: nearly all actives have a fitted effect of over 60% in size); conditions: Potency: qHTS inhibition; outcome: qHTS inhibition
# Outline: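 Recombinant human AChE (50 mU/mL in the enzyme mix) and human liver microsomes (0.25 mg/mL final) were preincubated with compound and NADPH (0.25 mg/mL final) for 30 min at 37 C. Acetylthiocholine/DTNB was then added; thiocholine was read colorimetrically after 10 min at room temperature.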
# [5] = biological target: Glucocorticoid receptor (Homo sapiens) (UniProt P04150); assay: qHTS assay to identify small molecule antagonists of the glucocorticoid receptor (GR) signaling pathway (AID 720692; active means well fitted inhibition curve with a large enough effect in the signal ratio in the repeat runs, not every such curve was filed as active; the % refers to the signal ratio; further: potency means the concentration at half of the fitted maximal effect)
# Outline: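 GR-bla HeLa cells carrying a GRE-driven beta-lactamase reporter received compound after 4 h plating, then dexamethasone (5 nM final). After 18 h at 37C, the FRET substrate was loaded for 2 h at room temperature and fluorescence read.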
# [6] = biological target: Nuclear receptor subfamily 1 group I member 2 (Rattus norvegicus) (UniProt Q9R1A7); assay: Rat pregnane X receptor (rPXR) activation by small molecules, qHTS assay (AID 1346983); conditions: rPXR luciferase reporter cells, One-Glo luminescence, 24 h; max activation: hits give high values; further: nearly all actives have a fitted effect of over 20% in size
# Outline: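 Cell-based rPXR activation assay: rPXR cells, 2,000 per well, rested 5hr at 37 C, then exposed to compounds in DMSO for 24 hr at 37 C. Luciferase activity read by One-Glo luminescence after 30 min at room temperature.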
# [7] = qHTS assay for small molecule agonists of the p53 signaling pathway (AID 651631; calls by dose curve; further: nearly all actives have a fitted effect of over 15% in size)
# Outline: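 Quantitative high-throughput format: 4,000 p53RE-bla HCT-116 cells/well, 5 h pre-incubation, 16 h compound exposure at 37 °C, 2 h room-temperature substrate step, fluorescence intensity measured.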
# [8] = biological target: Androgen receptor (Homo sapiens) (UniProt P10275); assay: qHTS assay to identify small molecule antagonists of the androgen receptor (AR) signaling pathway (AID 743035; active means well fitted inhibition curve with a large enough effect in the signal ratio in the repeat runs, not every such curve was filed as active; the % refers to the signal ratio; further: potency means the concentration at half of the fitted maximal effect)
# Outline: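 HEK293 cells stably carrying UAS-beta-lactamase reporter, 2,000/well, given compounds plus R1881 agonist and incubated 16 h at 37C. LiveBLAzer B/G FRET substrate then added for 2 h at room temperature before fluorescence reading.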
# [9] = biological target: Androgen receptor (Homo sapiens) (UniProt P10275); assay: qHTS assay to identify small molecule agonists of the androgen receptor (AR) signaling pathway (AID 743036; active means well fitted activation curve with a large enough effect in the signal ratio in the repeat runs, with a control signal flat, not every such curve was filed as active; the % refers to the signal ratio; further: potency means the concentration at half of the fitted maximal effect)
# Outline: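 Beta-lactamase under UAS control, stably integrated in HEK293 GripTite cells, reports receptor activation. After 16 h compound treatment, cells received FRET substrate for 2 h at room temperature before fluorescence reading.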
# [10] = biological target: Androgen receptor (Homo sapiens) (UniProt P10275); assay: qHTS assay to identify small molecule agonists of the androgen receptor (AR) signaling pathway using the MDA cell line (AID 743040; further: nearly all actives have a fitted effect of over 20% in size; further: potency means the concentration at half of the fitted maximal effect)
# Outline: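 Human breast carcinoma MDA-kb2 reporter cells (MMTV-luc, AR/GR elements) were treated for 16 h at 37C in 0% CO2 following a 5 h settling period. Signal was quantified by ONE-Glo luminescence.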
# [11] = biological target: Androgen receptor (Homo sapiens) (UniProt P10275); assay: qHTS assay to identify small molecule antagonists of the androgen receptor (AR) signaling pathway using the MDA cell line (AID 743042; further: nearly all actives have a fitted effect of over 55% in size; further: potency means the concentration at half of the fitted maximal effect)
# Outline: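 MDA-kb2 breast carcinoma cells carrying MMTV-luciferase (AR/GR responsive) were co-treated with compounds and the agonist R1881 for 16 h at 37C. Inhibition read as ONE-Glo luminescence; CellTiter-Fluor fluorescence measured in parallel for cytotoxicity.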
# [12] = biological target: Estrogen receptor (Homo sapiens) (UniProt P03372); assay: qHTS assay to identify small molecule antagonists of the estrogen receptor alpha (ER-alpha) signaling pathway (AID 743069; active means well fitted curve in the direction sought with a large enough effect in the signal ratio in the repeat runs, not every such curve was filed as active; the % refers to the signal ratio)
# Outline: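 Reporter cells (ER-alpha-bla, HEK293 background) are conditioned overnight in stripped-serum medium (2% charcoal-stripped FBS). Compound and 17beta-estradiol exposure runs 18 hr at 37C, 5% CO2.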
# [13] = biological target: Nuclear receptor subfamily 1 group I member 2 (Homo sapiens) (UniProt O75469); assay: Human pregnane X receptor (PXR) activation by small molecules, qHTS assay (AID 1346985); further: nearly all actives have a fitted effect of over 40% in size; further: potency means the concentration at half of the fitted maximal effect
# Outline: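 DPX-2 cells (HepG2 co-transfected with a PXR response element and a CYP3A4-promoter luciferase construct) were seeded at 2,000 per well, rested 5 hr at 37C, then exposed to DMSO-dissolved compounds for 24 hr. Activation was read as luciferase luminescence.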
# Nuclear receptor subfamily 1 group I member 2 (Rattus norvegicus), sequence (Q9R1A7 whole entry, looked up): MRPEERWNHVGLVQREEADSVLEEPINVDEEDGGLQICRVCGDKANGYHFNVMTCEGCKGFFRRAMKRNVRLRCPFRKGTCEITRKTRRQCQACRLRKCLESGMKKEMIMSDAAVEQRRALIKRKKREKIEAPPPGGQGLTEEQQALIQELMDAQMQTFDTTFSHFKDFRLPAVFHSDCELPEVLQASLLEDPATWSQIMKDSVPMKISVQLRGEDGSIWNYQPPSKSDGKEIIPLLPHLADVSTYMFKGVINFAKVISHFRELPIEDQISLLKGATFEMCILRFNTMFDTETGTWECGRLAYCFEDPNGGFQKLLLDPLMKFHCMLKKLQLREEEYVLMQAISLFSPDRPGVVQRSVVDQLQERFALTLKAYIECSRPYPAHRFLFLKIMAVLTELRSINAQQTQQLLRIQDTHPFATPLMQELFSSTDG
# Androgen receptor (Homo sapiens), sequence (P10275 whole entry, looked up): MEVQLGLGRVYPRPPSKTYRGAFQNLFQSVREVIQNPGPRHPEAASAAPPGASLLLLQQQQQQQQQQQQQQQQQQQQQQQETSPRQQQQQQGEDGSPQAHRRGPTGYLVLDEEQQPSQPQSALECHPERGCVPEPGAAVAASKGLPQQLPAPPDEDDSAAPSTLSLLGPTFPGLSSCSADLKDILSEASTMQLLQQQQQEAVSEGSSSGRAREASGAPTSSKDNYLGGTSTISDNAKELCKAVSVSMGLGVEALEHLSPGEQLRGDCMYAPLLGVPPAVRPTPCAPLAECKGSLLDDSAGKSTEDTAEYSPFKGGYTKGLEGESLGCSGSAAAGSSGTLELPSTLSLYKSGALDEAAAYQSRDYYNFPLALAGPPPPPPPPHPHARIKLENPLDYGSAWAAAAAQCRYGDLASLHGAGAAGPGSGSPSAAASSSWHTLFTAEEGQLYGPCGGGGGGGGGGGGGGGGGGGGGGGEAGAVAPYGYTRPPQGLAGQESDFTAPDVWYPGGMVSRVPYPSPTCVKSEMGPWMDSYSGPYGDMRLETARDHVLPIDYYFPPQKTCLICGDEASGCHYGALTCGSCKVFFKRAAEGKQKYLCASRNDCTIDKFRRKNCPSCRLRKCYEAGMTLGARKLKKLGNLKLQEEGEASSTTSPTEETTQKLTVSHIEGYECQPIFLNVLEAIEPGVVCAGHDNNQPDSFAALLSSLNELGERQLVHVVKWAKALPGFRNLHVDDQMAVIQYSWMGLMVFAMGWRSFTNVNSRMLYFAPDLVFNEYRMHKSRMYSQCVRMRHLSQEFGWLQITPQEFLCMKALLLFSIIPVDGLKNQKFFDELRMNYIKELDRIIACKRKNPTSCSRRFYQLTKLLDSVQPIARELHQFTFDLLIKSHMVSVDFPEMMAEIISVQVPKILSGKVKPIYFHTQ
# Estrogen receptor (Homo sapiens), sequence (P03372 whole entry, looked up): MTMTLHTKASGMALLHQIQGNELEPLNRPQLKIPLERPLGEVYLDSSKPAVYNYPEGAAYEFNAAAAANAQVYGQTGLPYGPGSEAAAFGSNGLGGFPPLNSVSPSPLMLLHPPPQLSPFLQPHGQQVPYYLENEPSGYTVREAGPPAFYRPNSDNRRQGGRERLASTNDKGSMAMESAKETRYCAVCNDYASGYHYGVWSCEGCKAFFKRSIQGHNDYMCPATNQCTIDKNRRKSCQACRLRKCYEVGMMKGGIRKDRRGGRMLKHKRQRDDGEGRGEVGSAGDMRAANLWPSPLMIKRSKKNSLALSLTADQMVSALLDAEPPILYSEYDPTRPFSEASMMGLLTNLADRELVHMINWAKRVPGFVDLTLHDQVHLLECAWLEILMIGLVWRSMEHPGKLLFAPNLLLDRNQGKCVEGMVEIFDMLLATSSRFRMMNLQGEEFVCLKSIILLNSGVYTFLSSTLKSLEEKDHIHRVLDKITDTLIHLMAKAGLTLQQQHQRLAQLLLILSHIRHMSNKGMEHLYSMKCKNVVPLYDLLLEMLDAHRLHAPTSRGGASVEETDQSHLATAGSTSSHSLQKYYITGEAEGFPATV
# Glucocorticoid receptor (Homo sapiens), sequence (P04150 whole entry, looked up): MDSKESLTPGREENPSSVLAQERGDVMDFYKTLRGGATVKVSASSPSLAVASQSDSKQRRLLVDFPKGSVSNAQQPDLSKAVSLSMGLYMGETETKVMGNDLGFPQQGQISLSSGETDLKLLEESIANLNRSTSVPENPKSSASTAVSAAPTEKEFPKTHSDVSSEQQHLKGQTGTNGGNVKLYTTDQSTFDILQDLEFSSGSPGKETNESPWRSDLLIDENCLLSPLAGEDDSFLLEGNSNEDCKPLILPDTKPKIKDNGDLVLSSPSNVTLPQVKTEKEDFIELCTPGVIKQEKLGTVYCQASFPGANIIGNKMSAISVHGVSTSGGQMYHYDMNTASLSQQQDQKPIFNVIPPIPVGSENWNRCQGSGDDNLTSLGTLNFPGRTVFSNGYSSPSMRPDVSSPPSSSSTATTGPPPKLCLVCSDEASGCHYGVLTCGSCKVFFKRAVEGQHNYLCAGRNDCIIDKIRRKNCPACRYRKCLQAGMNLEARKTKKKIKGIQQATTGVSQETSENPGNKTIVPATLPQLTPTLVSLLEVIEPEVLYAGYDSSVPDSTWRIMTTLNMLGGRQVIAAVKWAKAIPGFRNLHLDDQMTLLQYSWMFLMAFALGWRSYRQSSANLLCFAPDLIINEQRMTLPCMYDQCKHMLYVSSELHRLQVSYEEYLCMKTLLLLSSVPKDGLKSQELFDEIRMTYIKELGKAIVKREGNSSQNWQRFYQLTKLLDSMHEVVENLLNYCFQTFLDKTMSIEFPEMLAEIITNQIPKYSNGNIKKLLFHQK
# Acetylcholinesterase (Homo sapiens), sequence (P22303 whole entry, looked up): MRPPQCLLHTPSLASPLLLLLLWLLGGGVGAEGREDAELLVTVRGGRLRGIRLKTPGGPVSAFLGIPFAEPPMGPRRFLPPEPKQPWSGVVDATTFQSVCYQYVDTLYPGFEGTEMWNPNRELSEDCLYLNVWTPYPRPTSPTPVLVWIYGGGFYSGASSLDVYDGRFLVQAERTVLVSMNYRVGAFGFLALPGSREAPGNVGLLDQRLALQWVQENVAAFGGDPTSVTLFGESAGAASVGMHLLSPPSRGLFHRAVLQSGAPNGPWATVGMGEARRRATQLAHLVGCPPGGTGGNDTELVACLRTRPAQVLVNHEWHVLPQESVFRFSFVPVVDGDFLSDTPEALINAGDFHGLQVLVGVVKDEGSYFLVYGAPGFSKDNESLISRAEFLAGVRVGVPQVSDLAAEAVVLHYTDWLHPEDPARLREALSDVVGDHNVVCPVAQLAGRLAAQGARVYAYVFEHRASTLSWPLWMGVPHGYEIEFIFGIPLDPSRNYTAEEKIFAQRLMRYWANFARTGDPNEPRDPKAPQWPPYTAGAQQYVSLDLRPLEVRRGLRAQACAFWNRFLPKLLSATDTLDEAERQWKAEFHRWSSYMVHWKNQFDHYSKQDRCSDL
smiles,measurement,setting,value
O=c1c2ccccc2[se]n1-c1ccccc1,Potency,[1],6.68 µM (active)
same,Potency,[2],inactive
COc1ccc(C)cc1N,Potency,[3],inactive
same,Potency,[4],inactive
C[C@@H]1[C@@H]2Cc3ccc(O)cc3[C@@]1(C)CCN2CCc1ccccc1,Potency,[1],7.6 µM (active)
same,Potency,[2],inactive
C[C@]12CC[C@H]3[C@@H](CCC4=CC(=O)CC[C@@]43C)[C@@H]1CC[C@H]2O,Potency,[5],4.25 µM (active)
same,Potency,[1],29.8 µM (active)
same,max activation,[6],-0.613%
COC(=O)[C@@H]1[C@H]2CC[C@@H](C[C@H]1OC(=O)c1ccccc1)N2C,Potency,[7],inactive
same,Potency,[1],inactive
same,Potency,[8],inactive
same,Potency,[9],inactive
same,Potency,[10],inactive
same,Potency,[11],inactive
same,Potency,[12],inactive
same,Potency,[13],inactive
CN=C1CN(O)C(c2ccccc2)=c2cc(Cl)ccc2=N1,Potency,[7],inactive
same,Potency,[5],inactive
same,Potency,[1],inactive
same,Potency,[12],inactive
same,Potency,[13],inactive
OC(c1ccccc1)(c1ccccc1)C1CN2CCC1CC2 (stereo unspecified),Potency,[5],inactive
same,Potency,[8],inactive
same,Potency,[10],26.6 µM (active)
same,Potency,[11],inactive
same,Potency,[12],inactive
same,Potency,[13],inactive
C[C@]12CC[C@H](O)C[C@H]1CC[C@@H]1[C@@H]2CC[C@]2(C)[C@@H](c3ccc(=O)oc3)C[C@H]3O[C@]132,Potency,[8],6.01 µM (active)
same,Potency,[11],21.1 µM (active)
same,Potency,[13],3.98 µM (active)
CC(Cc1ccccc1)NC=O (stereo unspecified),Potency,[7],inactive
same,Potency,[1],inactive
same,Potency,[13],inactive
C#CCN1CC(=O)N(COC(=O)C2C(C=C(C)C)C2(C)C)C1=O (stereo unspecified),Potency,[7],inactive
same,Potency,[5],inactive
same,Potency,[1],inactive
same,Potency,[12],inactive
same,max activation,[6],7.13%
same,Potency,[13],inactive
CCN(CC)CCO[C@H]1CC[C@@]2(C)C(=CC[C@@H]3[C@@H]2CC[C@]2(C)C(=O)CC[C@@H]32)C1,Potency,[12],inactive
same,max activation,[6],3.39%
CCC/C=C/C=C/C(=O)O[C@H]1/C(=C/C(=O)OC)C[C@H]2C[C@H]([C@@H](C)O)OC(=O)C[C@H](O)C[C@@H]3C[C@H](OC(C)=O)C(C)(C)[C@](O)(C[C@@H]4C/C(=C/C(=O)OC)C[C@H](/C=C/C(C)(C)[C@]1(O)O2)O4)O3,Potency,[5],inactive
same,Potency,[1],0.0042 µM (active)
same,Potency,[12],inactive
same,max activation,[6],2.43%
O=C(C[C@@H]1NCCC[C@H]1O)Cn1cnc2cc(Br)c(Cl)cc2c1=O,Potency,[7],inactive
same,Potency,[5],inactive
same,Potency,[1],inactive
same,Potency,[12],inactive
same,Potency,[13],inactive
CCCC(C)C1(CC)C(=O)NC(=O)NC1=O (stereo unspecified),Potency,[12],inactive
same,max activation,[6],-2.06%
same,Potency,[13],inactive
CN1[C@@H]2CC[C@H]1CC(OC1c3ccccc3CCc3ccccc31)C2 (stereo partly specified),Potency,[5],inactive
same,Potency,[12],inactive
same,max activation,[6],-2.13%
same,Potency,[13],inactive
C[C@]12C[C@H]3S[C@H]3C[C@@H]1CC[C@@H]1[C@@H]2CC[C@]2(C)[C@@H](O)CC[C@@H]12,Potency,[9],0.0032 µM (active)
same,Potency,[11],inactive
same,Potency,[13],inactive
